In PubChem BioAssay (NCI):
Several values for one entry are separate records, joined by “and”; a condition that tells them apart may be missing. Equal values may be shown once. The panel holds about 83,000 compounds, 20% with a hit somewhere; the sample as a whole holds those more often.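 Method: cells in 96-well plates; compound added at one concentration; 48 h incubation; percent growth measured; values under 10 scored active.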 Activity calls are given as the source filed them. Where a SMILES comes first, the peptide text is derived from it. [ ]: non-standard residue; d: D form. ξ: configuration not given here. ξV = CC(C)C(N)C(=O)O

Each compound was assayed on SK-MEL-5 melanoma (assay: NCI-60 one-dose screen, 48 h (100 = growth as untreated, 0 = no growth, -100 = all killed)). Settings: 0.0025 µM.
Procedure: Growth inhibition of the SK-MEL-5 human tumor cell line is measured as a screen for anti-cancer activity. Cells are grown in 96 well plates and exposed to the test compound for 48 hours. Compounds are tested at a single concentration, which is 10^-5 M for most compounds. The reported endpoint is percent growth (GI% or GIPRCNT), where numbers from 0 - 100% represent growth inhibition, and numbers from -100% - 0 represent cell death. For example, a value of 40 represents 60% growth inhibition. A value of 0 means no net growth occurred over the course of the experiment. A value of -40 indicates 40% of cells at the beginning of the experiment died by the end of the experiment. A value of -100 means all cells are dead at the end of the experiment.
NCI-60 Human Tumor Cell Lines Screen was performed using the standard one-dose NCI protocol, which is described in more detail at https://dtp.cancer.gov/discovery_development/nci-60/default.htm.
Compounds with GIPRCNT values below 10 were considered active. Activity score was based on GIPRCNT using the following formula: […]
Score is 0 for GIPRCNT values of 100 or above, 50 for GIPRCNT values of 0, and 100 for GIPRCNT values of -100.

| Structure (SMILES) | growth |
| --- | --- |
| COc1cccc2c1C(=O)c1c(O)c3c(c(O)c1C2=O)C[C@@](O)(C(=O)CO)C[C@@H]3OC1CC(N)C(O)C(C)O1 (stereo not given in full) | 93.2% (inactive) |

Same assay, conditions: 10 µM

| Structure (SMILES) | growth |
| --- | --- |
| O=c1ccn(C2CC(O)C(COC(c3ccccc3)(c3ccccc3)c3ccccc3)O2)c(=O)[nH]1 (stereo not given) | 93.3% (inactive) |
| COc1cccc2c1C(=O)c1c(O)c3c(c(O)c1C2=O)C[C@@](O)(C(=O)CO)C[C@@H]3OC1CC(N)C(O)C(C)O1 (stereo not given in full) | -85.1% (active) |

Same assay, conditions: 10 µM unless noted

| Structure (SMILES) | growth |
| --- | --- |
| CCC(C)(C)c1cc(O)c(C(C)(C)CC)cc1O | 22.8% (inactive) |
| CCCCCC(C)c1ccc(O)c(C)c1 (stereo not given) | 104% (inactive) |
| NC1=C(Cl)C(=O)c2ccccc2C1=O | -80.8% (active) |
| Nc1c2ccccc2nc2ccccc12 | 5.28% (active) and 19.7% (inactive) and 39.5% (inactive) |
| NNc1ccc2ccccc2c1 | 89.3% (inactive) and 87.6% (inactive) |
| O=C1NC(=O)c2cc([N+](=O)[O-])ccc21 | 104% (inactive) |
| CCCCCCCCCCCC[N+](C)(C)Cc1ccccc1 | -87.1% (active) |
| Nc1ccc2cc3ccc(N)cc3nc2c1 | 105% (inactive) and -3.97% (active) |
| O=C(O)COc1ccc(OCC(=O)O)cc1 | 2.69% (active) |
| CCO/C=C1\SC(=S)N(c2cccc(O)c2)C1=O | 99.4% (inactive) |
| O=C(/C=C/c1cccnc1)c1ccccc1 | 103% (inactive) |
| COC(=O)C1=COC(C)C2C[n+]3ccc4c([nH]c5ccccc54)c3CC12 (stereo not given) | 100% (inactive) and 93.6% (inactive) |
| CSC1SCC2C(=O)N(C)C(C(C)C)C(=O)OCC(NC(=O)c3cnc4ccccc4n3)C(=O)NC(C)C(=O)N(C)C1C(=O)N(C)C(C(C)C)C(=O)OCC(NC(=O)c1cnc3ccccc3n1)C(=O)NC(C)C(=O)N2C (stereo not given) | -73.1% (active) |
| COC(=O)C1C(O)C(C)C(O)C(C)C=C(C)C2=C3C(=C(C)C(=O)c4c(O)c(c(C)c(OC(C)=O)c43)NC(=O)C(C)=C/C=C\C(C)C(O)C(C)C1O)OCO2 (stereo not given) | 110% (inactive) |
| NC(=O)SCC(=O)NNc1ccccc1 | 103% (inactive) |
| CCN1/C(=C/C=C/C=C/c2sc3ccccc3[n+]2CC)Sc2ccccc21 | -95.4% (active) |
| COc1cccc2c1C(=O)c1c(O)c3c(c(O)c1C2=O)C[C@@](O)(C(C)=O)C[C@@H]3OC1CC(N)C(O)C(C)O1 (stereo not given in full) | -90.5% (active) |
| CC(C)C(NC(=O)CN)C(=O)O (stereo not given) (H-Gly-[ξV]-OH) | 104% (inactive) and 102% (inactive) |

| Structure (SMILES) | growth |
| --- | --- |
| Cc1nc(N=C(N)N)nc2ccc3ccccc3c12 | 2.88% (active) |
| CC(C)(C)CC(C)(C)c1ccc(OCCO)cc1 | 119% (inactive) |
| CC(=O)OCC(OC(C)=O)C(OC(C)=O)C(OC(C)=O)C(OC(C)=O)C(/C=N/Nc1ccccc1)=N/Nc1ccccc1 (stereo not given) | 91.9% (inactive) |
| Nc1nc(=S)c2ncn(C3OC(CO)C(O)C3O)c2[nH]1 (stereo not given) | 116% (inactive) and 22.7% (inactive) |
| O=C(Nc1ccc(C(=O)O)c(O)c1)c1ccccc1 | 107% (inactive) and 106% (inactive) |
| O=[N+]([O-])C1=C(c2ccccc2)SC=C(c2ccccc2)S1 | 87% (inactive) |
| OCC1OC(n2cnc3c(=S)nc[nH]c32)C(O)C1O (stereo not given) | 102% (inactive) and 80.9% (inactive) |
| CS(=O)(=O)OC1CC(n2ccc(=O)[nH]c2=O)OC1COC(c1ccccc1)(c1ccccc1)c1ccccc1 (stereo not given) | 101% (inactive) |
| Cc1cc(NS(=O)(=O)c2ccc(N=Nc3cc(N=Nc4ccc(S(=O)(=O)Nc5cc(C)nc(C)n5)cc4)c4c(NC(=O)C(Cl)Cl)cccc4c3OC(=O)C(Cl)Cl)cc2)nc(C)n1 (tested in a mixture with another compound) | 96.9% (inactive) and 87.6% (inactive) |
| O=C1C=CC(=CC=C2C=CN(CCCCCCCCCCCO)C=C2)C=C1 | -54.3% (active) |
| COc1c(O)cc2oc3cc(O)c(CC=C(C)C)c(O)c3c(=O)c2c1CC=C(C)C | 90% (inactive) |
| CN1CCN(CCCN2c3ccccc3Sc3ccc(C(F)(F)F)cc32)CC1 | 24.5% (inactive) |
| OCC(O)C(O)C(O)C(/C=N/Nc1ccccc1)=N/Nc1ccccc1 (stereo not given) | 86.8% (inactive) |
| CN(C)C(=S)SC(=S)N(C)C | 92.9% (inactive) and 99% (inactive) |
| N=S(c1ccccc1[N+](=O)[O-])c1ccccc1[N+](=O)[O-] | 50.3% (inactive) |
| O=C(/C=C/c1ccccn1)c1ccccc1 | 74.7% (inactive) |
| COC1OCC(O)C(O)C1O (stereo not given) | 101% (inactive) |
| COc1ccc(CC(=O)c2ccc(O)cc2O)cc1 | 103% (inactive) |

Same assay, conditions: 100 µM

| Structure (SMILES) | growth |
| --- | --- |
| O=c1ccn(C2CC(O)C(COC(c3ccccc3)(c3ccccc3)c3ccccc3)O2)c(=O)[nH]1 (stereo not given) | 32.2% (inactive) |
